Activity calls are given as the source filed them. Unless noted, the rule behind the calls is not given here.
How the values were obtained:
[1] = A549 cell viability effects, profiling panel, calcein-AM fluorescence, 48 h, basal (AID 1162); settings: higher = more signal; note: test concentration not given here
[2] = adipocyte viability effects, profiling panel, cell-based, 3T3-L1 adipocytes, calcein-AM fluorescence, 48 h, basal (AID 1163); settings: 3T3-L1 adipocytes viability, higher = more signal; note: test concentration not given here
[3] = HepG2 cell viability effects, profiling panel, calcein-AM fluorescence, 48 h, basal (AID 1164); settings: higher = more signal; note: test concentration not given here
[4] = MM1S cell viability effects, profiling panel, calcein-AM fluorescence, 48 h, basal (AID 1165); settings: higher = more signal;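 note: viability of MM1S multiple myeloma cells under basal unstimulated conditions; test concentration not given here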
[5] = basal RPMI8226 viability, no added stimulus, profiling panel, cell-based, calcein-AM fluorescence, 48 h, PK04 Diversity Set (AID 1166); settings: RPMI8226 myeloma viability, higher = more signal;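 note: cells grown under basal conditions without added stimulus; test concentration not given here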
[6] = basal HepG2 mitochondrial membrane potential changes, profiling panel, cell-based, JC-1 fluorescence, 24 h, 100 nL compound (AID 1167); settings: higher = more signal; note: test concentration not given here
[7] = basal 3T3-L1 adipocyte mitochondrial potential changes, profiling panel, cell-based, JC-1 fluorescence, 3T3-L1 adipocytes, 24 h, 100 nL compound (AID 1168); settings: JC-1 mitochondrial fluorescence, higher = more signal, called active from +8 up or from −8 down; note: test concentration not given here
[8] = basal RPMI8226 mitochondrial membrane potential changes, profiling panel, cell-based, JC-1 fluorescence, 24 h, 100 nL compound (AID 1169); settings: RPMI8226 myeloma, JC-1 mitochondrial potential fluorescence, higher = more signal; note: test concentration not given here
[9] = basal MM1S mitochondrial membrane potential changes, profiling panel, cell-based, JC-1 fluorescence, 24 h, 100 nL compound (AID 1170); settings: higher = more signal; note: test concentration not given here
[10] = A549 lung cancer cell viability effects, profiling panel, resazurin fluorescence, 24 h, PK04 Diversity Set (AID 1171); settings: higher = more signal, called active from +8 up or from −8 down; note: test concentration not given here
[11] = HepG2 liver cancer cell viability effects, profiling panel, resazurin fluorescence, 24 h, PK04 Diversity Set (AID 1172); settings: higher = more signal; note: test concentration not given here
[12] = basal S. cerevisiae growth modulation, no modifier, primary screen, OD600, strain BY4716, 24 h, basal condition (AID 1173); settings: OD600, 24 h, higher = more signal, called active from +8 up or from −8 down
[13] = MM1S myeloma cell viability, profiling panel, resazurin fluorescence, basal, 24 h, PK04 Diversity Set (AID 1174); settings: higher = more signal, called active from +8 up or from −8 down;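 note: MM1S multiple myeloma cell line; test concentration not given here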
[14] = molecular target: Dihydroorotate dehydrogenase (quinone), mitochondrial (Plasmodium falciparum (isolate 3D7)) (UniProt Q08210); assay: PfDHODH enzyme inhibitors, primary screen, biochemical, C-terminal His tag, absorbance 600 nm (AID 1175); settings: DCIP absorbance 600 nm, higher = more signal, called active from +8 up or from −8 down;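 note: recombinant parasite enzyme with a five histidine tag at its C terminus; test concentration not given here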
[15] = P. aeruginosa biofilm formation inhibitors, primary screen, strain PAO1, LB-PBS medium, absorbance 600 nm (AID 1176); note: test concentration not given here; settings: P. aeruginosa PAO1 growth/biofilm, A600, 12 h; higher = more signal
[16] = S. cerevisiae RM11-1a growth modifiers, primary screen, strain RM11-1a, OD600, basal, 24 h (AID 1177); settings: OD600, 24 h, higher = more signal, called active from +8 up or from −8 down;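 note: cultures grown under basal conditions with no added stressor; test concentration not given here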
[17] = E. coli acrAB mutant growth effects, primary screen, E. coli filamentation inducers, strain DRC39, OD650, 24 h (AID 1178); settings: higher = more signal, called active from +8 up or from −8 down;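 note: growth measured as culture turbidity by optical density at 650 nm; test concentration not given here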
[18] = E. coli acrAB mutant growth effects, primary screen, E. coli filamentation inducers, strain DRC39, OD650, 48 h (AID 1179);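 note: screen aims at cell division blockers that make cells filament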; settings: E. coli DRC39 delta-acrAB growth, higher = more signal, called active from +8 up or from −8 down
[19] = RPMI8226 myeloma cell viability, profiling panel, resazurin fluorescence, basal, 24 h, PK04 Diversity Set (AID 1180); settings: higher = more signal;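 note: RPMI8826 multiple myeloma cell line at 5000 cells per well; test concentration not given here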
[20] = molecular target: E3 ubiquitin-protein ligase XIAP (Homo sapiens) (UniProt P98170); assay: XIAP binders, primary screen, biophysical, small-molecule microarray, fluorescence 635 nm (AID 1181); settings: small-molecule microarray binding, higher = more signal;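 note: score merges 667 nm emission and signal to noise over triplicate slides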
Sequence of E3 ubiquitin-protein ligase XIAP (Homo sapiens) (P98170 whole entry, looked up): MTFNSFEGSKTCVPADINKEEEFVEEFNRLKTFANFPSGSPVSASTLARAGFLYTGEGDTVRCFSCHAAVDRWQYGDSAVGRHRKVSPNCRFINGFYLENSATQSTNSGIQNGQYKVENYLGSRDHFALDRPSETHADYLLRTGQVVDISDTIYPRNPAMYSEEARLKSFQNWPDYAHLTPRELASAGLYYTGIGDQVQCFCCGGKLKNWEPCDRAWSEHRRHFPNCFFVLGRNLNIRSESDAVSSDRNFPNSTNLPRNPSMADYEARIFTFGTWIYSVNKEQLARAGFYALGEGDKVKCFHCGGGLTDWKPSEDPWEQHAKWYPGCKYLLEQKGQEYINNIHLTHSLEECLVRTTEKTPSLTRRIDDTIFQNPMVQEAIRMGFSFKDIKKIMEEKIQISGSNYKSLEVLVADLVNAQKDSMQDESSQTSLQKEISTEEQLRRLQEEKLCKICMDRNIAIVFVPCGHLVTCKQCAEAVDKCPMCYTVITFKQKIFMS

Sequence of Dihydroorotate dehydrogenase (quinone), mitochondrial (Plasmodium falciparum (isolate 3D7)) (Q08210 whole entry, looked up): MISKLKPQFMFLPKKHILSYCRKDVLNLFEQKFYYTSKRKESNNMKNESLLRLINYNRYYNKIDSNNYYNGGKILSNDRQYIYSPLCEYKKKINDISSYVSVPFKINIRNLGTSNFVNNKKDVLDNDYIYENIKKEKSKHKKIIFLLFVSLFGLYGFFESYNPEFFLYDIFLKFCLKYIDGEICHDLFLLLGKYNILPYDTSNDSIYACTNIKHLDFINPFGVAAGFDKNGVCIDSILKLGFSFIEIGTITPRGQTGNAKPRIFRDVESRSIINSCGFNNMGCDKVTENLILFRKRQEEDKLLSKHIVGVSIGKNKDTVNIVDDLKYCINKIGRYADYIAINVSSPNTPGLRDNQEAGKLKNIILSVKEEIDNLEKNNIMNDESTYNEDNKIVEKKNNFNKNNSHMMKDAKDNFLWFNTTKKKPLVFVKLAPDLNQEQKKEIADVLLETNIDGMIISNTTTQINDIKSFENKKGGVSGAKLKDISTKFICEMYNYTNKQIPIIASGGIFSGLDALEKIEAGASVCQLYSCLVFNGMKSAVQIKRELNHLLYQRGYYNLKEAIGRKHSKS

| SMILES | z-score [1] | z-score [2] | z-score [3] | z-score [4] | z-score [5] | z-score [6] | z-score [7] | z-score [8] | z-score [9] | z-score [10] | z-score [11] | z-score [12] | z-score [13] | composite z-score [14] | z-score [15] | z-score [16] | z-score [17] | z-score [18] | z-score [19] | composite z-score [20] |
| --- | --- | --- | --- | --- | --- | --- | --- | --- | --- | --- | --- | --- | --- | --- | --- | --- | --- | --- | --- | --- |
| CCCN1C(=O)[C@@]2(Cc3ccccc3)N=C(c3ccc(OCCCO)cc3)O[C@H]2c2ccccc21 | -1.54 | 0.778 | -1.7 | -2.34 | -4.32 | -0.214 | 1.18 (inactive) | -1.27 | -0.647 | -0.232 (inactive) | 0.167 | -2.03 (inactive) | -1.66 (inactive) | -0.319 (inactive) | 1.02 (inactive) | 0.673 (inactive) | 0.248 (inactive) | -0.319 (inactive) | -1.57 | -0.206 |
| COC(=O)C(CC#Cc1ccc2c(c1)[C@]1(C(=O)N2)[C@H](C(=O)N2CCc3cc(OC)c(OC)cc3C2)[C@H]2C(=O)O[C@H](c3ccccc3)[C@H](c3ccccc3)N2[C@@H]1c1ccc(O)cc1)C(=O)OC | -0.703 | 1.08 | 0.613 | -0.993 | -3.27 | -1.81 | 0.604 (inactive) | -0.606 | 0.567 | -0.216 (inactive) | -0.555 | 1.8 (inactive) | 1.26 (inactive) | -22.8 (active) | 3.04 (inactive) | 3.33 (inactive) | 0.414 (inactive) | 0.356 (inactive) | -0.14 | -0.167 |
| CC(C)=CCCC(C)=CC(O)C1C=CC2C(=O)N(c3ccccc3)C(=O)C2N1Nc1ccc([N+](=O)[O-])cc1 (stereo not given) | -0.498 | 0.701 | -0.0971 | -1.2 | -0.186 | -1.07 | -1.44 (inactive) | 0.417 | 1.41 | -0.214 (inactive) | -0.674 | -1.14 (inactive) | -0.753 (inactive) | -0.697 (inactive) | 0.492 (inactive) | -0.853 (inactive) | -1.49 (inactive) | -1.43 (inactive) | -0.276 | 0.0817 |
| CC(C)(C)OC(=O)CC[C@@]1(C(=O)N2CCCCC2)N=C(c2ccc(OCCCO)cc2)O[C@@H]1c1ccccc1CN=[N+]=[N-] | 0.708 | -0.125 | 1.25 | -3.47 | -0.624 | 2.12 | -0.405 (inactive) | -0.863 | -0.995 | 0.642 (inactive) | 0.613 | 0.0243 (inactive) | 0.053 (inactive) | 0.113 (inactive) | -0.223 (inactive) | 0.978 (inactive) | -0.366 (inactive) | 0.831 (inactive) | 0.0127 | 0.183 |
| O=C1O[C@H](c2ccccc2)[C@H](c2ccccc2)N2[C@H]1[C@@H](C(=O)N1CCN(c3ncccn3)CC1)[C@]1(C(=O)Nc3ccc(C#CCCO)cc31)[C@H]2c1ccc(OCCO)cc1 | -0.696 | 0.404 | -0.53 | -1.04 | -0.284 | -0.838 | 0.717 (inactive) | -0.883 | -0.386 | 0.978 (inactive) | 0.956 | 1.01 (inactive) | -0.901 (inactive) | -0.692 (inactive) | 3.36 (inactive) | 1.2 (inactive) | 0.275 (inactive) | -0.432 (inactive) | 0.747 | 0.256 |
| CCCCC=C[C@@H](NC(=O)CCc1ccccc1)c1ccccc1 | -2.48 | -0.346 | -3.43 | -3.31 | -4.71 | -3.88 | -0.775 (inactive) | -0.85 | -1.74 | -1.3 (inactive) | -1.61 | 0.927 (inactive) | -2.09 (inactive) | -0.739 (inactive) | 1.16 (inactive) | 0.929 (inactive) | -0.0955 (inactive) | -0.169 (inactive) | -3.6 | -0.154 |
| C=CC[C@]1(C(=O)NCC(O)CO)N=C(c2ccc(OCCCO)cc2)O[C@H]1c1ccccc1N=[N+]=[N-] (stereo not given in full) | -0.402 | 0.864 | -0.735 | -1.16 | 0.736 | -0.285 | 0.13 (inactive) | -0.49 | 0.857 | 0.702 (inactive) | 0.662 | -0.746 (inactive) | -0.302 (inactive) | 1.13 (inactive) | 0.755 (inactive) | 0.329 (inactive) | 0.769 (inactive) | -0.579 (inactive) | 0.245 | -0.106 |
| CCOC(=O)C[C@H]1[C@H](OC(=O)Cc2ccc3c(c2)OCO3)[C@@H](NC(=O)c2ccccc2)c2cc(OCCCO)ccc2N1C(=O)c1ccccc1 | -0.11 | 0.232 | 1.52 | -0.266 | 0.503 | 0.614 | 0.746 (inactive) | 0.684 | -0.96 | 0.323 (inactive) | -0.688 | -0.271 (inactive) | 0.103 (inactive) | -1.11 (inactive) | 0.0885 (inactive) | 0.0859 (inactive) | 0.31 (inactive) | 0.676 (inactive) | -0.19 | -0.309 |
